Results on twelve compounds are retold here after PubChem BioAssay (Tox21).

Values joined by “and” are separate entries in the source; they are usually repeats but may differ in a detail not shown here. Equal values may be shown once. Unmarked numbers belong to inactive results. Results filed as inconclusive are left out. Active and inactive are the calls of the source. Unless noted, calls come from the whole dose curve; as a rule, active = well fitted curve in the direction sought with a large enough effect in the repeat runs; inconclusive = weak or mixed curves; inactive = no such curve, though single readings can be large; an effect the other way counts as inactive or inconclusive.

Assay [1] is described as follows: qHTS assay to test for compound auto fluorescence at 460 nm (blue) in HEK293 cell free culture (AID 720681). In short, it runs like this:
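Test compounds were pinned into cell-free culture medium (DMEM with 10% FBS) and fluorescence was read directly at Ex/Em 405/460 nm. Signals were expressed as fluorescence equivalents of triamterene, with DMSO vehicle as control.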
Background: Quantitative high-throughput screening tests each substance at several concentrations.

Assay [2] in a line: qHTS assay to test for compound auto fluorescence at 535 nm (green) in HEK293 cell free culture (AID 720682). In short, it runs like this:
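Green-label autofluorescence (485 nm excitation, 535 nm emission) measured on compound added to cell-free culture medium (DMEM, 10% FBS). Output is expressed relative to fluorescein.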

Assay [3] is described as follows: qHTS assay to test for compound auto fluorescence at 590 nm (red) in HEK293 cell free culture (AID 720683). In a few lines:
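Tox21 10K library compounds were pinned into cell-free DMEM with 10% FBS and fluorescence was read at excitation 540 nm. Activity is expressed as Rose Bengal sodium equivalency.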

Assay [4] is described as follows: qHTS assay to test for compound auto fluorescence at 590 nm (red) in HepG2 cell free culture (AID 720684). In a few lines: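 Ex 540 / Em 590 nm read of compound in cell-free MEM (10% FBS). Rose Bengal sodium reference.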
Assay [5] in a line: qHTS assay to test for compound auto fluorescence at 460 nm (blue) in HepG2 cell free culture (AID 720685). In a few lines:
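Cell-free plates of MEM plus 10% FBS received 23 nL compound or DMSO vehicle; blue-channel (405/460 nm) intensity scored against triamterene as reference fluorophore.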

Assay [6] in a line: qHTS assay to test for compound auto fluorescence at 535 nm (green) in HepG2 cell free culture (AID 720686).
Assay [7] is described as follows: qHTS assay to test for compound auto fluorescence at 460 nm (blue) in HepG2 cells (AID 720687). In a few lines: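 Cells (2,000/well in MEM with 10% FBS) attached overnight at 37 C, then were exposed to compound or DMSO for 1 hr at 37 C, 5% CO2. Fluorescence read at Ex/Em 405/460 nm, expressed as triamterene-equivalent signal.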
The target in assay [8] is Glucocorticoid receptor (Homo sapiens) (UniProt P04150). Kind of assay: qHTS assay to identify small molecule agonists of the glucocorticoid receptor (GR) signaling pathway (AID 720691; active = well fitted activation curve with a large enough effect in the signal ratio in the repeat runs, not every such curve was filed as active; the % refers to the signal ratio). In a few lines:
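HeLa GR-bla reporter line; cells pre-incubated 4 h, compound in DMSO 18 h at 37 C; LiveBLAzer B/G FRET substrate 2 h RT; fluorescence intensity read-out.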

Assay [9] in a line: qHTS assay to identify small molecule antagonists of the glucocorticoid receptor (GR) signaling pathway - cell viability counter screen (AID 720693). Note: nearly all actives have a fitted effect of over 55% in size.
Assay [10] is described as follows: qHTS assay for identifying genotoxic compounds that show differential cytotoxicity against isogenic chicken DT40 cell lines with known DNA damage response pathways - wild type cell line (AID 743012). Note: nearly all actives have a fitted effect of over 60% in size. Note: potency is the fitted concentration of half-maximal effect. In short, it runs like this:
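CellTiter-Glo luminescence readout of viability in wild type DT40 cells after 40 h compound exposure at 37 C/5% CO2; 300 cells/well; reagent incubated 30 min at room temperature before reading.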

A short description of assay [11]: qHTS assay for identifying genotoxic compounds that show differential cytotoxicity against isogenic chicken DT40 cell lines with known DNA damage response pathways - Rev3 mutant cell line (AID 743014). Note: nearly all actives have a fitted effect of over 55% in size. Note: potency is the fitted concentration of half-maximal effect.
Assay [12] in a line: qHTS assay for identifying genotoxic compounds that show differential cytotoxicity against isogenic chicken DT40 cell lines with known DNA damage response pathways - Rad54/Ku70 mutant cell line (AID 743015). Note: nearly all actives have a fitted effect of over 60% in size.
Assay [13] is described as follows: qHTS assay to identify small molecule antagonists of the androgen receptor (AR) signaling pathway using the MDA cell line - cell viability counter screen (AID 743041; note: nearly all actives have a fitted effect of over 45% in size; note: potency is the fitted concentration of half-maximal effect). In a few lines:
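In this qHTS counter assay, fluorescence intensity after CellTiter-Fluor addition indicated viability of MDA-kb2 AR-luc cells given compounds and R1881 for 16 h at 37C.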

For assay [14], the target named is Glucocorticoid receptor (Homo sapiens) (UniProt P04150). Kind of assay: qHTS assay to identify small molecule antagonists of the glucocorticoid receptor (GR) signaling pathway (AID 720692; active = well fitted inhibition curve with a large enough effect in the signal ratio in the repeat runs, not every such curve was filed as active; the % refers to the signal ratio; note: potency is the fitted concentration of half-maximal effect). In short, it runs like this:
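Read-out: beta-lactamase FRET substrate fluorescence, 2 h at room temperature, in HeLa cells stably carrying a GRE-driven bla reporter. Compounds were co-incubated with 5 nM dexamethasone agonist (final) for 18 h at 37 C.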

The nature of assay [15]: qHTS assay to identify small molecule antagonists of the androgen receptor (AR) signaling pathway - cell viability counter screen (AID 743033; note: nearly all actives have a fitted effect of over 45% in size; note: potency is the fitted concentration of half-maximal effect).
Assay [16] deals with Androgen receptor (Homo sapiens) (UniProt P10275). Nature of the assay: qHTS assay to identify small molecule agonists of the androgen receptor (AR) signaling pathway using the MDA cell line (AID 743040; note: nearly all actives have a fitted effect of over 20% in size). In short, it runs like this:
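Cell-based luciferase reporter: MDA-kb2, MMTV promoter (AR + GR response elements). 16 h compound exposure at 37C; ONE-Glo, 30 min RT, luminescence.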

Assay [17] has the same target. Nature of the assay: qHTS assay to identify small molecule antagonists of the androgen receptor (AR) signaling pathway using the MDA cell line (AID 743042; note: nearly all actives have a fitted effect of over 55% in size). In short, it runs like this:
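MDA-kb2 cells (human breast carcinoma, stably carrying an MMTV-luciferase reporter responsive to AR and GR) were plated at 3,000 cells/well and preincubated 5 hr at 37C, then given compound plus R1881 agonist for 16 h. ONE-Glo luminescence was read.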

Assay [18] has the same target. Kind of assay: qHTS assay to identify small molecule antagonists of the androgen receptor (AR) signaling pathway (AID 743035; active = well fitted inhibition curve with a large enough effect in the signal ratio in the repeat runs, not every such curve was filed as active; the % refers to the signal ratio). In short, it runs like this:
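AR-bla HEK293 reporter cells; 4 h settle at 37C/5% CO2; compound + R1881 agonist, 16 h at 37C; LiveBLAzer B/G FRET substrate 2 h RT; fluorescence intensity read. qHTS format.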

For assay [19] the target is unchanged. Nature of the assay: qHTS assay to identify small molecule agonists of the androgen receptor (AR) signaling pathway (AID 743036; active = well fitted activation curve with a large enough effect in the signal ratio in the repeat runs, with a control signal flat, not every such curve was filed as active; the % refers to the signal ratio). In a few lines: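 AR-UAS-bla HEK293 cells, plated 4 h before dosing, were treated with compound for 16 h at 37C. beta-Lactamase reporter read after 2 h with LiveBLAzer B/G FRET substrate at room temperature.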

Chain of Androgen receptor (Homo sapiens) (P10275 whole entry, looked up): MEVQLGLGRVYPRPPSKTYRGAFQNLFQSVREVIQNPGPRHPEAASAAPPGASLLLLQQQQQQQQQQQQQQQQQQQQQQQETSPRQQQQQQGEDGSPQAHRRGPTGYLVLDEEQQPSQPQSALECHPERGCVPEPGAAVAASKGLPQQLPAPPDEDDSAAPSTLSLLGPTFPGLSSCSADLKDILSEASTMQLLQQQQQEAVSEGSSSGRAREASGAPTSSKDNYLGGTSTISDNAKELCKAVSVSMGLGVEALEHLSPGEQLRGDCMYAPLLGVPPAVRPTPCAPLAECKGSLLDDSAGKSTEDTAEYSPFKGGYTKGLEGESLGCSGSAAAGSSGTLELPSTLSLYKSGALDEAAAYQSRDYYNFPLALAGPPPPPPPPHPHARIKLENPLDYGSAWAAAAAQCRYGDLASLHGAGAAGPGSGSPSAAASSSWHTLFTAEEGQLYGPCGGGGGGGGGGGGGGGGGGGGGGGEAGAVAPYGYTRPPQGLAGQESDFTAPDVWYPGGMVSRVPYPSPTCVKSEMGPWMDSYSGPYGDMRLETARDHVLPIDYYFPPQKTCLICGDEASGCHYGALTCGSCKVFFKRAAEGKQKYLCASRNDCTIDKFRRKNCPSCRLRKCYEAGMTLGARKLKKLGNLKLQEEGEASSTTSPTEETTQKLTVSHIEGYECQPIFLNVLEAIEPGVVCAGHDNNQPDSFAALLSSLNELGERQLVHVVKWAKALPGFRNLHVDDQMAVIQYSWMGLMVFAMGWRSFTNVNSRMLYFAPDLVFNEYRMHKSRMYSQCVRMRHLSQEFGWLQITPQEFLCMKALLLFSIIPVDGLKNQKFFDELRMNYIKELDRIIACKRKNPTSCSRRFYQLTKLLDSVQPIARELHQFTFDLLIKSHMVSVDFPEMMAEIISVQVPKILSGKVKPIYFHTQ
Chain of Glucocorticoid receptor (Homo sapiens) (P04150 whole entry, looked up): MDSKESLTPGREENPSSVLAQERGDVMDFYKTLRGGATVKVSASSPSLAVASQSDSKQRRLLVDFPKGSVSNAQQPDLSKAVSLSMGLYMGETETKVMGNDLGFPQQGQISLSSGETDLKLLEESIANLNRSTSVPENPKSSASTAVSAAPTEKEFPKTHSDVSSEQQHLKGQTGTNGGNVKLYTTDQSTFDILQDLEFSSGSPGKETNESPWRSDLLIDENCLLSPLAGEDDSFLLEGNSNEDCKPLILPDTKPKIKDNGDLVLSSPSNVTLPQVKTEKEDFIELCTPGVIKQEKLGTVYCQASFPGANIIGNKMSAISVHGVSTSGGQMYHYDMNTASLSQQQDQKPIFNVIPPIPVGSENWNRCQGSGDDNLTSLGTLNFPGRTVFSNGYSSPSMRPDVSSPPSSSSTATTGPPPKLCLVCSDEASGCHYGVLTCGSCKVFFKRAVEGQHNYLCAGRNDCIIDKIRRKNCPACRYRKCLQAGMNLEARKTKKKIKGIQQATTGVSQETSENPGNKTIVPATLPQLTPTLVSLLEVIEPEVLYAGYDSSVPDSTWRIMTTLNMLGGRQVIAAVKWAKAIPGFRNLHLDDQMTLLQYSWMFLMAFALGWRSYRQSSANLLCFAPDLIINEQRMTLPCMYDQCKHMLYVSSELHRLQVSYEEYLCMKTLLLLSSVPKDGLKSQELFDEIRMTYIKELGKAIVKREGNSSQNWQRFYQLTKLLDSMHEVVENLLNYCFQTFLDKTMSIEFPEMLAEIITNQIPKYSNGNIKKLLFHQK

For `O=C(Cl)c1c(Cl)cccc1Cl`, the Potency entry in [1], in assay [5], in [7], in [8], in [9] and in [10] was “inactive” each time. In addition, the Potency entry in assay [11], in assay [12] and in assay [13] was “inactive” throughout. Further, the call in assay [2], in assay [3], in assay [4] and in [6] was inactive.

In the case of `COC(=O)CSc1cc(N=c2sc(=O)n3n2CCCC3)c(F)cc1Cl`, the Potency result in [1], in [5], in [7], in assay [8], in assay [14] and in [15] was “inactive” in each case. For the same compound, the Potency entry in assay [16], in [13] and in [17] was “inactive” in each case. In addition, the compound was classed as inactive in [2], in assay [3], in assay [4] and in assay [6].

In the case of `CC(=O)CC(=O)c1ccccc1`, the Potency entry in [1], in assay [5], in [7], in [8], in [14] and in assay [9] was “inactive” throughout. The Potency result in assay [10], in [11], in assay [15] and in [13] was “inactive” each time. Also, the call in [2], in assay [3], in assay [4] and in assay [6] was inactive.

As for `COCCCCCCCCOCCC[Si](C)(O[Si](C)(C)C)O[Si](C)(C)C`, the compound was called inactive in assay [2], in assay [3], in [4] and in assay [6]. In addition, the Potency entry in [5], in assay [7] and in assay [9] was “inactive” in each case. For the same compound, the Potency is 5.45 µM (active) in assay [10], 6.11 µM (active) in assay [11], 6.92 µM (active) in [15] and 21.7 µM (active) in assay [13].

Turning to `C=CC[N+]1([C@H]2C[C@H]3[C@@H]4CC[C@H]5C[C@H](OC(C)=O)[C@@H](N6CCCCC6)C[C@]5(C)[C@H]4CC[C@]3(C)[C@H]2OC(=O)CC)CCCCC1`, the Potency entry in assay [1], in [5], in [7], in assay [9], in assay [15] and in [13] was “inactive” each time. Also, the call in assay [2], in assay [3], in assay [4] and in assay [6] was inactive.

As to `Cc1cc(C)c(S(=O)(=O)O)cc1N=Nc1cc(S(=O)(=O)O)c2ccccc2c1O`, the Potency result in assay [1], in [5], in assay [7], in [9], in assay [10] and in assay [11] was “inactive” each time. Also, the Potency result in assay [18], in assay [16] and in assay [17] was “inactive” each time. The compound was classed as inactive in assay [3], in assay [4], in assay [6] and in assay [19]. Moreover, in [13], the Potency was 30.6 µM (active).

In the case of `S=C(S)NCCNC(=S)S`, the Potency result in [1], in assay [5], in assay [7], in assay [8], in assay [14] and in assay [9] was “inactive” in each case. The Potency result in assay [10], in [11], in assay [12], in assay [15] and in [13] was “inactive” in each case. Further, the call in [2], in assay [3], in assay [4] and in [6] was inactive.

As for `OC(CCN1CCCCC1)(c1ccccc1)C1CCCCC1` (stereo not given), the Potency entry in assay [1], in assay [5], in assay [7], in assay [9], in assay [11] and in assay [12] was “inactive” throughout. In addition, the Potency result in assay [15] and in [13] was “inactive” in each case. For the same compound, the compound was called inactive in [3], in [4] and in assay [6]. Further, the Potency in assay [10] is 26.6 µM (active).

For the compound `CC1=CCC(C(C)C)C=C1` (stereo not given), the Potency result in [1], in assay [5], in assay [7], in assay [9], in [10] and in assay [13] was “inactive” throughout. The outcome in [2], in assay [3], in [4] and in [6] was inactive.

Turning to `O=C(O)Cc1cc(I)c(Oc2ccc(O)c(I)c2)c(I)c1`, the Potency entry in assay [1], in assay [5], in assay [7], in [8], in [10] and in assay [11] was “inactive” in each case. Also, the Potency result in [15] and in [13] was “inactive” in each case. Besides, the compound was called inactive in assay [2], in assay [3], in assay [4] and in assay [6]. Also, the Potency in assay [14] is 9.1 µM (active) and 3.47 µM (active).

Take `Cc1ccc(C(N)=O)cc1N`: the Potency entry in assay [1], in assay [5], in [7], in assay [8], in [14] and in assay [9] was “inactive” each time. The Potency entry in assay [10], in [11] and in [13] was “inactive” each time. The result in assay [3], in [4] and in assay [6] was inactive.

Consider `CC1CCc2cc(F)cc3c(=O)c(C(=O)O)cn1c23` (stereo not given), for which the call in [2], in [3], in assay [4] and in assay [6] was inactive. In addition, the Potency entry in assay [5], in assay [7], in assay [8], in [9], in [10] and in assay [11] was “inactive” each time. Also, the Potency result in [12], in assay [15] and in [13] was “inactive” throughout.
